nsP2pro primary – Primary qHTS for inhibitors of NSP2Pro chikungunya virus (CHIKV) | FRET peptide cleavage, nsP2pro, fluorescence 1 h | 31,000 compounds, 1.1% hits | Polyprotein P1234 (Chikungunya virus (strain S27-African prototype)), Q8JUX6 | Potency, µM (doses to about 24.9 µM), inactives show at the highest dose activity change, negative = inhibition, hits mostly inhibitors; further: nearly all actives have a fitted effect of over 60% in size
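FRET cleavage of 2.5 uM peptide 2 by 150 nM CHIKV protease domain at pH 8.0 (Tris, Tween 20). Compounds at 7 concentrations (up to 25 uM) preincubated 15 min. Fluorescence read after 1 h at room temperature.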
nsP2 cell sec – Secondary cell base assay for inhibitors of NSP2Pro Chikungunya virus (CHIKV); cell-based CHIKV nsP2 protease reporter assay; 450 compounds, 10% hits; shares compounds with nsP2pro primary; Potency, µM (titrated, usually from 51.1 µM), inactives show at the highest dose activity change, negative = inhibition, hits mostly inhibitors; AID 1964100, 2024; further: nearly all actives have a fitted effect of over 70% in size
Target sequence (Q8JUX6 220-798 limits assumed): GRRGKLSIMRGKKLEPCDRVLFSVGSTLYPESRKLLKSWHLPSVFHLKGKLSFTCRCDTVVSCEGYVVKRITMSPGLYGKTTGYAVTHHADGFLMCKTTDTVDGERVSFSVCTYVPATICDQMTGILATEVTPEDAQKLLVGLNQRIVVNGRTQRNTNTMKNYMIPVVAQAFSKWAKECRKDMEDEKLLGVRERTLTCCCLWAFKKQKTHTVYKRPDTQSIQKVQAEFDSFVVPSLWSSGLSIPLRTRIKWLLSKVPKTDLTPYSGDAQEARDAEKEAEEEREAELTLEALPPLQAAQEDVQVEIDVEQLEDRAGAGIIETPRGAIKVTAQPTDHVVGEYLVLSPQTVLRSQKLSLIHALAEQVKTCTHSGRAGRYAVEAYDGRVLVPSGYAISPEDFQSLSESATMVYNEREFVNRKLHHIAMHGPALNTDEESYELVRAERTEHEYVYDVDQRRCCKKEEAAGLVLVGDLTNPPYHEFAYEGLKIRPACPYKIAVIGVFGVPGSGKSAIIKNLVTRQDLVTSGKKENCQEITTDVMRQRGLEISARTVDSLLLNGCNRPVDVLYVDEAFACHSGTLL
CHIKV NSP2 FL – Selectivity profile for inhibitors of NSP2Pro chikungunya virus (CHIKV): Full length NSP2 enzyme counterscreen (CHIKV-NSP2); shares compounds with nsP2pro primary; Full-length CHIKV NSP2 protease enzymatic counterscreen; Potency, µM (top dose mostly 50.7 µM), inactives show at the top dose activity change, negative = inhibition, most hits filed as inhibitors; 410 compounds, 39% hits; further: nearly all actives have a fitted effect of over 65% in size
Furin counterscr – Selectivity profile for inhibitors of NSP2Pro chikungunya virus (CHIKV): Human furin counterscreen. shares compounds with nsP2pro primary. Recombinant human furin enzymatic counterscreen, fluorogenic substrate. Potency, µM (titrated, usually from 50.6 µM), for inactives: at the highest dose activity change, negative = inhibition, hits mostly inhibitors. 410 compounds, 6% hits
NS23 peptide cs – Selectivity profile for inhibitors of NSP2Pro chikungunya virus (CHIKV): Endogenous NS2/3 peptide Counterscreen | Purified CHIKV nsP2 protease, endogenous NS2/3 peptide cleavage | Potency, µM (doses to about 51 µM), without a hit: top-dose activity change, negative = inhibition, actives largely listed as inhibitors | shares compounds with nsP2pro primary | 410 compounds, 34% hits; further: nearly all actives have a fitted effect of over 55% in size
Papain cs – Selectivity profile for inhibitors of NSP2Pro chikungunya virus (CHIKV): Papain Counterscreen | shares compounds with nsP2pro primary | purified papain protease activity, enzymatic inhibition | Potency, µM (titrated, usually from 51 µM), inactives show top-dose activity change, negative = inhibition, most hits filed as inhibitors | 410 compounds, 5% hits | AID 1964104, 2024
nsP2pro conf qHTS – Confirmatory qHTS for inhibitors of NSP2Pro chikungunya virus (CHIKV); Potency, µM (series often up to 25.5 µM), without a hit: at the highest dose activity change, negative = inhibition, usual class: inhibitors; CHIKV nsP2 protease enzymatic activity, qHTS; 410 compounds, 43% hits; shares compounds with nsP2pro primary; further: nearly all actives have a fitted effect of over 75% in size
HCV NS3 4A cs – Selectivity profile for inhibitors of NSP2Pro chikungunya virus (CHIKV): NS34A-HCV Counterscreen | HCV NS3/4A protease biochemical counterscreen | AID 1964106, 2024 | Potency, µM (series often up to 50.9 µM), most hits filed as inhibitors | shares compounds with nsP2pro primary | 410 compounds, 20% hits; further: nearly all actives have a fitted effect of over 55% in size
* hit, by the source's call; i = inactive; ? = inconclusive; ! = a repeat was not active; [ ] = another dose, or the depositor's remark. This is one part of a sample in which hits are shown more often than they occur. The call rests on the fitted dose curve. On the % scale 0 is the no-effect control and ±100 the full control effect; potency means the concentration at half of the fitted maximal effect.

SMILES | nsP2pro primary | others
N[C@H](CO)C(=O)O | -26%
CCC1(N2CCN(C(=O)Nc3cc(C)ccc3OC)CC2)CCN(C(=O)C(C)C)C1 (stereo not given) | i
O=C(Nc1ccc2ccccc2c1)Nc1cccc(-c2ccncc2)n1 | -2%
Cc1noc([C@@H]2CN(Cc3ccc[nH]3)C[C@H]2CO)n1 | i
COc1ccccc1CNC(=O)C[C@@H]1c2nc(-c3cccnc3)sc2C[C@@H]2[C@](C)(CO)[C@H](O)CC[C@]21C | 4%
NC(Cc1c[nH]c2ccc(O)cc12)C(=O)O (stereo not given) | ? | nsP2 cell sec=8%;CHIKV NSP2 FL=6%;Furin counterscr=-11%;NS23 peptide cs=-19%;Papain cs=-8%;nsP2pro conf qHTS=-26%;HCV NS3 4A cs=i
C/C=C(\C)C(=O)OC1C2(O)CC3=C4CC(=O)OC(c5ccoc5)C4(C)CCC3C(C)(C2=O)C(C(OC(C)=O)C(=O)OC)C1(C)C (stereo not given) | -16%[10 µM]
CNc1oc(-c2cccc3cnccc23)nc1C#N | 3%
CC(C(=O)O)c1ccc(CC2CCCC2=O)cc1 (stereo not given) | -2%
CCOC(=O)c1ccoc1-c1ccc2ncnc(N(C)Cc3sccc3C)c2c1 | i
O=C(NCc1ccnc2[nH]ccc12)c1ccc(Cl)cc1 | 14µM*
O=C(O)/C=C/c1ccc(O)c(O)c1 | ? | nsP2 cell sec=-8%;CHIKV NSP2 FL=-22%;Furin counterscr=-2%;NS23 peptide cs=3%;Papain cs=-8%;nsP2pro conf qHTS=-5%;HCV NS3 4A cs=?
COc1ccccc1C(=O)N1Cc2c(C(=O)NC3CC3)nn(C)c2C1 | -2%
C[C@@H](Oc1cc(-n2cnc3ccc(OC4CCN(C)CC4)cc32)sc1C(N)=O)c1ccccc1Cl | 90%
COc1ccccc1NC(=O)c1cc(-c2ccc(C)c(C)c2)nc2ccccc12 | -4%
CC(C)(C)c1ccc(NC(=O)c2cccs2)cn1 | -23%
Cc1c(-c2cnccn2)ssc1=S | 5µM*! | nsP2 cell sec=?;CHIKV NSP2 FL=13µM*;Furin counterscr=-13%;NS23 peptide cs=9.2µM*;Papain cs=-23%;nsP2pro conf qHTS=4µM*;HCV NS3 4A cs=i
COc1ccc(CNC(=O)c2nc(S(=O)(=O)Cc3ccccc3)ncc2Cl)cc1 | 6.3µM*! | nsP2 cell sec=3.7µM*!;CHIKV NSP2 FL=16µM*;Furin counterscr=-1%;NS23 peptide cs=8.2µM*;Papain cs=-2%;nsP2pro conf qHTS=5.7µM*;HCV NS3 4A cs=?
CCOC(=O)c1c(NC(=O)c2nc(SCC)ncc2Cl)sc(C(C)=O)c1C | -5%
C[C@@H]1O[C@@H](O[C@H]2[C@H](OC(C#N)c3ccc(O)cc3)O[C@H](CO)[C@@H](O)[C@@H]2O)[C@H](O)[C@H](O)[C@H]1O (stereo not given in full) | -9%[10 µM]
N#Cc1ccc(CNc2nc(-c3ccccc3C(F)(F)F)nc3ccccc23)cc1 | -7%
C=C1C(=O)OC2CC3(C)C(CC12)C(C)=CC(O)C3OC(C)=O (stereo not given) | 126%
Cc1ccc(S(=O)(=O)/C=C/C#N)cc1 | 0.88µM* | nsP2 cell sec=?;CHIKV NSP2 FL=0.92µM*;Furin counterscr=5%;NS23 peptide cs=4.6µM*;Papain cs=-5%;nsP2pro conf qHTS=0.28µM*;HCV NS3 4A cs=i
O=C(/C=C/c1cccnc1)NCCCCC1CCN(C(=O)c2ccccc2)CC1 | ? | nsP2 cell sec=-28%;CHIKV NSP2 FL=18%;Furin counterscr=12%;NS23 peptide cs=i;Papain cs=-8%;nsP2pro conf qHTS=22%;HCV NS3 4A cs=i
Cc1cc(C)nc(NC(=S)N2CCN(c3nccc4ccccc34)CC2)c1 | -7%
SMILES | nsP2pro primary | others
COc1ccc(Nc2ccc3c(n2)CN(Cc2ccccc2C)C(=O)CO3)cc1 | 4.5µM*
CN1CC(=O)N(C2CCCC2)Cc2c(NC3CCCC3)ncnc21 | 0%[39.2 µM]
C[C@@H](N[C@H]1CCCC[C@@H]1NC(=O)c1ccc(Cl)cc1)c1cccc2ccccc12 | 4%
NCc1ccccc1CC(=O)N[C@@H]1C(=O)N2C(C(=O)O)=C(CSc3nnnn3CC(=O)O)CS[C@H]12 | 12µM*
Cc1cc(C)nc(NC(=S)N2CCN(c3cc(C(F)(F)F)nc(C)n3)CC2)c1 | 3%
Oc1ccc(CCNCCCCCCNCCc2ccccc2)cc1O | -13%
CC[C@@H](CO)NC(=O)[C@@H]1C=C2c3cccc4[nH]cc(c34)C[C@H]2N(C)C1 | -6%
O=S1(=O)N=C(Oc2ccccc2Br)c2ccccc21 | i
O=C(c1cccc(C(F)(F)F)c1)N1CC(CO)C2(CCNCC2)C1 (stereo not given) | -4%
CN(Cc1ccc(-c2ccc(C#N)cc2)o1)c1ccc(N2CCN(C(=O)OC(C)(C)C)CC2)cc1 | -4%
COc1ccc(CNS(=O)(=O)c2cc3c(cc2C)N(C)CCO3)cc1 | -20%
O=C(OC1C[C@@H]2CC3C[C@@H](C1)N2CC3=O)c1c[nH]c2ccccc12 (stereo not given in full) | -10%
COc1ccccc1NC(=O)c1c(NCc2ccc(OC)c(OC)c2OC)sc2c1CCC2 | -23%
Cc1cc(NC(=O)c2ccc(C)c(Nc3nccc(-c4cccnc4)n3)c2)cc(-n2cnc(C)c2)c1 | i
COCCNC(=O)c1cc2c(Cl)nc3ccc(C)cc3c2s1 | 13%
Cc1noc(C2CN(C(=O)c3cc(-c4ccco4)[nH]n3)CC2c2ccccc2)n1 (stereo not given) | 10µM* | nsP2 cell sec=8%;CHIKV NSP2 FL=8.2µM*;Furin counterscr=-9%;NS23 peptide cs=?;Papain cs=-13%;nsP2pro conf qHTS=9µM*;HCV NS3 4A cs=?
O=c1cc(-c2cccnc2)oc2c(NCCc3ccccn3)nccc12 | -21%[39.2 µM]
CC1(C)CCC[C@@]2(C)[C@H]1[C@H](O)C=C1COC(=O)[C@@]12O | -13%

Screens deposited in PubChem by National Center for Advancing Translational Sciences (NCATS).
